This note sets out measurements from PubChem BioAssay.

Active and inactive are the calls of the source.

The subject of experiment [1] is Plasmodium falciparum Sir2 (PF13_0152, Sir2A). Nature of the experiment: pfSir2 binders on small-molecule microarrays, primary screen, biochemical, small-molecule microarray, 635 nm fluorescence (AID 1098).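 Further: score merges spot fluorescence intensity with its signal-to-noise ratio.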 Particulars: small-molecule microarray binding, fluorescence 635 nm; higher = more signal.
A short description of experiment [2]: small-molecule microarray binders of probe aDKK1, primary screen, biochemical, biotinylated probe, 635/667 nm fluorescence (AID 1099).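 Further: score merges 667nm spot fluorescence with signal to noise across triplicate slides.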 As to conditions: higher = more signal.
Experiment [3] can be described thus: small-molecule microarray binders of probe aCHRDL2, primary screen, biochemical, biotinylated probe, 635/667 nm fluorescence (AID 1100). As to conditions: higher = more signal.
The nature of experiment [4]: splicing luciferase reporter signal modulators, primary screen, spliceosome inhibition project, cell-based, HEK293, splice +/- reporter (AID 1101).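 Further: HEK293 cells carrying a splicing-competent luciferase reporter gene; test concentration not given here.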 Particulars: luminescence, 24 h, higher = more signal, called active from +8 up or from −8 down. A general note: Reporter assays use an easily measured gene product as a stand-in for the process of interest.
Experiment [5] deals with Fibroblast growth factor 10 (Homo sapiens) (UniProt O15520). Description: FGF10 binders on small-molecule microarrays, primary screen, biochemical, small-molecule microarray, 635 nm fluorescence (AID 1102). Particulars: FGF10 binding, fluorescence 635 nm, higher = more signal.
The subject of experiment [6] is glycogen synthase kinase-3 (GSK3A per assay name; protocol says GSK3B). Nature of the experiment: GSK3 binders on small-molecule microarrays, primary screen, biochemical, small-molecule microarray, 635 nm fluorescence, GSK3A (AID 1103). Further: the record names both GSK3A and GSK3B. As to conditions: small-molecule microarray binding, fluorescence 635 nm; higher = more signal.
Experiment [7] addresses Epidermal growth factor receptor (Homo sapiens) (UniProt P00533). Nature of the experiment: EGFR binders on small-molecule microarrays, primary screen, biochemical, small-molecule microarray, 635 nm fluorescence (AID 1104).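 Further: score merges 667 nm emission intensity with spot signal to noise over triplicate slides.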 As to conditions: EGFR binding, higher = more signal.
In experiment [8] the target is Follistatin-related protein 3 (Homo sapiens) (UniProt O95633). Description: FSTL3 binders on small-molecule microarrays, primary screen, biochemical, small-molecule microarray, 635 nm fluorescence (AID 1105).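 Further: score merges emission near 667 nm and signal to noise per printed spot across three slides.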 Particulars: FSTL3 binding, higher = more signal.
In experiment [9] the target is Dickkopf-related protein 1 (Homo sapiens) (UniProt O94907). Nature of the experiment: DKK1 binders on small-molecule microarrays, primary screen, biochemical, small-molecule microarray, 635 nm fluorescence scan (AID 1106).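 Further: score merges emission near 667 nm with signal to noise over three replicate slides.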 As to conditions: DKK1 binding, higher = more signal.
The test system of experiment [10] is Inhibin beta A chain (activin A). Nature of the experiment: INHBA (activin A) binders on microarrays, primary screen, biochemical, small-molecule microarray, 635 nm fluorescence scan (AID 1107).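 Further: mouse activin A protein probed at 4.33 µg/mL on printed slides; score merges bound-protein fluorescence near 667 nm with spot signal-to-noise.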 As to conditions: small-molecule microarray binding, higher = more signal.
Experiment [11] concerns Human papillomavirus type 1a protein E7 (residues 44-93). Description: HPV1a E7 fragment binders on microarrays, primary screen, biochemical, small-molecule microarray, residues 44-93, 635 nm fluorescence (AID 1108).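 Further: E7 fragment applied at 1 µg/mL in TBST for 1 h at 4 C; score combines spot fluorescence with its signal to noise ratio.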 As to conditions: small-molecule microarray binding, fluorescence 635 nm; higher = more signal.
Experiment [12] in a line: modulators of HCV replicon luciferase signal, primary screen, HCV replication inhibitor project, Huh7 cells, luciferase reporter (AID 1109).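 Further: huh7 hepatoma cells harbouring a luciferase neomycin HCV replicon reporter; luciferase luminescence as measure of HCV replicon replication; test concentration not given here.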 Particulars: 48 h, higher = more signal.
Experiment [13] addresses Left-right determination factor 2 (Homo sapiens) (UniProt O00292). Description: LEFTY2 binders on small-molecule microarrays, primary screen, biochemical, small-molecule microarray, 635 nm fluorescence scan (AID 1110). Particulars: LEFTY2 binding, higher = more signal.
Experiment [14] addresses Calmodulin-1 (Homo sapiens) (UniProt P0DP23). Description: CALM1 binders on microarrays, EGTA buffer, profiling panel, biochemical, small-molecule microarray, Cy5-labelled CALM1 (AID 1111).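 Further: labelled calmodulin applied in Tris saline Tween buffer holding calcium plus EGTA and DTT.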 As to conditions: Cy5-CALM1 binding fluorescence, higher = more signal.
Experiment [15] has the same target. Description: calcium-bound CALM1 binders on microarrays, profiling panel, artefact control for SMM control-protein annotation, biochemical, small-molecule microarray, Cy5-labelled CALM1, plus calcium (AID 1112).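 Further: score merges spot fluorescence with signal to noise from triplicate slides.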 As to conditions: Cy5-CALM1 binding fluorescence, higher = more signal.
The nature of experiment [16]: small-molecule microarray binders of probe aWnt5a, primary screen, biochemical, biotinylated probe, 635/667 nm fluorescence (AID 1113).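 Further: score merges 667 nm fluorescence intensity with signal-to-noise per printed feature.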 As to conditions: higher = more signal.
Experiment [17] is described as follows: small-molecule microarray binders of probe aShh, primary screen, biochemical, biotinylated probe, 635/667 nm fluorescence (AID 1114).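 Further: probe is biotin-labelled aShh protein from a stem cell growth factor screen; measures binding of labelled protein to compounds printed on the slide; score merges feature fluorescence at 667 nm with signal-to-noise.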 As to conditions: higher = more signal.
A short description of experiment [18]: small-molecule microarray binders of probe aNog, primary screen, biochemical, biotinylated probe, 635/667 nm fluorescence (AID 1115).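 Further: probe is biotinylated aNog protein used at 0.15 µg/mL for 1 h at 4 C; z-score combines 667 nm fluorescence of each spot with its signal to noise.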 Particulars: higher = more signal.
Experiment [19] addresses Torsin-1A-interacting protein 1 (Homo sapiens) (UniProt Q5JTV8). Description: LAP1 binders from COS7 cell lysate, primary screen, small-molecule microarray, 635/667 nm fluorescence (AID 1116). As to conditions: COS7-hLAP1 lysate binding, 635 nm fluorescence, higher = more signal.
Experiment [20] addresses Alpha-bungarotoxin (Bungarus multicinctus) (UniProt P60615). Description: alpha-bungarotoxin binders on microarray, profiling panel, artefact control for SMM control protein annotation, biochemical, small-molecule microarray, Alexa647 label, 635/667 nm fluorescence (AID 1117). Particulars: alpha-BTX-A647 binding fluorescence, higher = more signal.

Sequence of Fibroblast growth factor 10 (Homo sapiens) (O15520 whole entry, looked up): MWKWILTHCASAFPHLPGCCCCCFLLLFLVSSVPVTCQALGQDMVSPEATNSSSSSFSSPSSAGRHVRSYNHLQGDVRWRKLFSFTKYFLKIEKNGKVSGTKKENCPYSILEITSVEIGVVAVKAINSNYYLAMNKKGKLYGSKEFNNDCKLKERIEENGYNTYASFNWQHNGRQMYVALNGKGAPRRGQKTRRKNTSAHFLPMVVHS
Sequence of Torsin-1A-interacting protein 1 (Homo sapiens) (Q5JTV8 whole entry, looked up): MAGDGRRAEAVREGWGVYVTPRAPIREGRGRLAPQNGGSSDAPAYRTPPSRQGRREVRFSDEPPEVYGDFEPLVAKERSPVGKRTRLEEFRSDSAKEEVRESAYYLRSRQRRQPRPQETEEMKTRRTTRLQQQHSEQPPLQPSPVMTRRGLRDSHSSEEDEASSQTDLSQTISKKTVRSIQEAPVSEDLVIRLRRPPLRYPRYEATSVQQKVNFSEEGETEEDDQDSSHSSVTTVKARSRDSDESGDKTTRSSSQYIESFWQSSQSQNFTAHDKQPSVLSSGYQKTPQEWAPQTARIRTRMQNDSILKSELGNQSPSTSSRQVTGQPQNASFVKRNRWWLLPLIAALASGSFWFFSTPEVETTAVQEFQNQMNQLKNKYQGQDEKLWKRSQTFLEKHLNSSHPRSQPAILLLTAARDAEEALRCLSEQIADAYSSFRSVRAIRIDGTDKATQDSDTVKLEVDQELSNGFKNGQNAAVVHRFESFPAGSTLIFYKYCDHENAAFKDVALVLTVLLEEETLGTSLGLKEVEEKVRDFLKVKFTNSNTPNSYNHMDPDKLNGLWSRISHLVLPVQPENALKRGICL
Sequence of Epidermal growth factor receptor (Homo sapiens) (P00533 whole entry, looked up): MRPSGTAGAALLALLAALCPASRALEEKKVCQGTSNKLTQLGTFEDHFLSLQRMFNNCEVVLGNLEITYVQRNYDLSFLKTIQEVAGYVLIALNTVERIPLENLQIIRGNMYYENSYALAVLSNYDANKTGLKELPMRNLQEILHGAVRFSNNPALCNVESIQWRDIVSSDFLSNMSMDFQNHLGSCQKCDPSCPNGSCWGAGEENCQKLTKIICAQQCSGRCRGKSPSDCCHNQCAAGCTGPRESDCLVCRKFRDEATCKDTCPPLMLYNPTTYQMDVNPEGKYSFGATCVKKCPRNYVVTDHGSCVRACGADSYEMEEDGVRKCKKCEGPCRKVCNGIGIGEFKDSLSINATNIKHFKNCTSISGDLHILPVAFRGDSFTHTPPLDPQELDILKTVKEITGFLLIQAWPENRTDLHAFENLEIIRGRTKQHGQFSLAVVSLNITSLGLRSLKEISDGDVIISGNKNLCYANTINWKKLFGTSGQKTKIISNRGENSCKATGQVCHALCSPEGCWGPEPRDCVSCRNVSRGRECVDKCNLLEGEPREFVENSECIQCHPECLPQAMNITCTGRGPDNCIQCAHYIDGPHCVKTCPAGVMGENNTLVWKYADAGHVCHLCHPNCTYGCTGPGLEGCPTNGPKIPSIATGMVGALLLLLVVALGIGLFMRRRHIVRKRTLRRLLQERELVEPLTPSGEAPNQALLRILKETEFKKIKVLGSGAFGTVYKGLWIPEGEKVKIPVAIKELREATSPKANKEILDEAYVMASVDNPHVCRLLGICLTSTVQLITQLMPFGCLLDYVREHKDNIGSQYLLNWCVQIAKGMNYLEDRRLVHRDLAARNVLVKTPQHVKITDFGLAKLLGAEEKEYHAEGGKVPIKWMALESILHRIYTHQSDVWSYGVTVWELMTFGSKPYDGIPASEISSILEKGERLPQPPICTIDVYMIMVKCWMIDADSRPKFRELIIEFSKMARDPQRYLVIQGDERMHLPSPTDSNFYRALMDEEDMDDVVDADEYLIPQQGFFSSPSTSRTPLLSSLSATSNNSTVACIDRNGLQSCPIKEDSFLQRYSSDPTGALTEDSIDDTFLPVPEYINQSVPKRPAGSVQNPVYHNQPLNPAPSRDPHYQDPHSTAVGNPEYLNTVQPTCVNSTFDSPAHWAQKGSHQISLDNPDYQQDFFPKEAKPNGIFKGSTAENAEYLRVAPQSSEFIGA
Sequence of Follistatin-related protein 3 (Homo sapiens) (O95633 whole entry, looked up): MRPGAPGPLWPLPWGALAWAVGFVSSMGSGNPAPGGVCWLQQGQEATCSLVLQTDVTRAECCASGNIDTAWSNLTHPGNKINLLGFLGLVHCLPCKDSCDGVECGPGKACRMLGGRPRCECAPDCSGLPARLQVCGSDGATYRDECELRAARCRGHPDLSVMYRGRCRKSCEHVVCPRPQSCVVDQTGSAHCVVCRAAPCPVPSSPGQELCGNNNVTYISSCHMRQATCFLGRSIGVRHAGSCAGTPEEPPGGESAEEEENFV
Sequence of Dickkopf-related protein 1 (Homo sapiens) (O94907 whole entry, looked up): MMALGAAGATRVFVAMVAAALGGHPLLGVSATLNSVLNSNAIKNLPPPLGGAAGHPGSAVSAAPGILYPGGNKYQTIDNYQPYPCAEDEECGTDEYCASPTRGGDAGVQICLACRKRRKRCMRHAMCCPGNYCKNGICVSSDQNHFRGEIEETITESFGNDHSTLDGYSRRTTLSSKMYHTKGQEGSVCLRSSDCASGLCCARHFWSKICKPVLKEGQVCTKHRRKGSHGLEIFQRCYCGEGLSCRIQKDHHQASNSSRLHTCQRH
Sequence of Alpha-bungarotoxin (Bungarus multicinctus) (P60615 whole entry, looked up): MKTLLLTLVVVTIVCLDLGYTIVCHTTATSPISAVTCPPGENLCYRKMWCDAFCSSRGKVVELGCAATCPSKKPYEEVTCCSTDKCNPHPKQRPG
Sequence of Left-right determination factor 2 (Homo sapiens) (O00292 whole entry, looked up): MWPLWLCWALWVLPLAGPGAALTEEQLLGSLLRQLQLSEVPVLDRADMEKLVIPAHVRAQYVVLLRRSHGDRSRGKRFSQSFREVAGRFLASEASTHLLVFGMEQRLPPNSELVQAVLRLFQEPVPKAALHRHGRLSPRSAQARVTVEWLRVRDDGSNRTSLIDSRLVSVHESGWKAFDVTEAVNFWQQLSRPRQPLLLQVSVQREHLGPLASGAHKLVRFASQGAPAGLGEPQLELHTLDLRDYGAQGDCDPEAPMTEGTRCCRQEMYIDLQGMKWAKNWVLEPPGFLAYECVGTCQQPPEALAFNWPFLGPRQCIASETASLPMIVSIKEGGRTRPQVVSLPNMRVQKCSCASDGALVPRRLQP

`COC(=O)[C@]1(Cc2ccccc2)N=C(c2ccc(OCCCO)cc2)O[C@@H]1c1ccccc1CN=[N+]=[N-]`: the composite z-score in [1] was 0.965; in [2], 0.266; in experiment [3], 0.98; in experiment [5] it was 0.506; in experiment [6], 0.509; in [7], -0.296. Also, the composite z-score in experiment [8] was 0.175; in [9], -0.0456; in [10], 0.702; in experiment [11] it was 1.37; in experiment [13], -0.383; in [14], 0.63. Further, the composite z-score in experiment [15] was -0.293; in experiment [16], -0.0944; in experiment [17], 0.0796; in [18], 0.537; in experiment [19], 1.11; in experiment [20], 1.01. The figures for the z-score in experiment [4] and in [12] were 1.76 (inactive) and -3.37, respectively.

On to `CCOC(=O)C[C@H]1[C@H](OC(=O)c2cc3ccccc3oc2=O)[C@@H](NC(=O)CC(C)C)c2cc(OCCCO)ccc2N1C(=O)Cc1ccc(OC)cc1`, for which the composite z-score is 0.621 in [1]; -0.283 in experiment [2]; -0.309 in experiment [3]; 0.942 in [5]; 0.523 in [6]; 0.145 in experiment [7]. Besides, the composite z-score in experiment [8] is 0.91; in experiment [9] it was 0.481; in experiment [10] it was -0.0372; in [11], 0.653; in [13], 0.455; in [14], -0.0388. For the same compound, the composite z-score was -0.61 in experiment [15]; -0.16 in [16]; -0.206 in [17]; -0.238 in experiment [18]; 0.571 in experiment [19]; -0.472 in experiment [20]. In addition, the z-score in experiment [4] was -0.339 (inactive); in experiment [12], -0.0665.

For `O=C1C[C@]2(c3ccc([N+](=O)[O-])cc3)C(=O)N(C3CC3)c3cc(CO)ccc3[C@H]2N1C1CCCCC1`, the composite z-score was 0.389 in experiment [1]; -0.0619 in [2]; 0.305 in experiment [3]; -0.104 in experiment [5]; 0.139 in experiment [6]; -0.0618 in [7]. Besides, the composite z-score in [8] is -0.184; in [9], -0.198; in experiment [10] it was 0.847; in [11] it was 0.481; in experiment [13] it was 0.0985; in experiment [14], -0.301. Besides, the composite z-score is -0.931 in experiment [15]; -0.178 in experiment [16]; -0.0146 in experiment [17]; -0.383 in [18]; -0.0456 in [19]; 0.637 in experiment [20]. Further, the z-score is -0.282 (inactive) in experiment [4] and 0.82 in [12].

Turning to `CC(C)C[C@@H]1NC(=O)[C@@H]2C[C@H](C(=O)NCCCCCCNC(=O)CS)[C@H](c3cccc(OCCO)c3)N2C1=O`, the composite z-score was 1.65 in [1]; -0.0594 in experiment [2]; 0.237 in experiment [3]; 1.31 in [5]; 1.29 in experiment [6]; 0.876 in [7]. The composite z-score in [8] was found to be 1.52; in experiment [9], 1.4; in experiment [10] it was 0.626; in experiment [11], 1.47; in [13], 0.622; in [14], 1.03. For the same compound, the composite z-score in experiment [15] is 0.264; in experiment [16], 0.0375; in [17], 0.0611; in [18] it was -0.0172; in [19], 1.06; in experiment [20], 2.02. Moreover, the z-score is -0.356 (inactive) in [4] and -0.319 in experiment [12].

Turning to `CO[C@H]1O[C@H](CO)[C@@H](OC(=O)Nc2ccccc2-c2ccccc2)[C@H](OC(=O)Nc2ccccc2)[C@H]1OC(=O)Nc1ccccc1`, the composite z-score in experiment [1] is 1.43; in experiment [2], 0.821; in experiment [3] it was 0.886; in experiment [5] it was 1.45; in [6] it was 1.33; in experiment [7] it was 0.41. Also, the composite z-score in experiment [8] was determined as 1.41; in [9] it was 0.993; in experiment [10] it was 0.352; in experiment [11], 0.922; in experiment [13], 0.732; in [14], 1.27. The composite z-score is -0.144 in experiment [15]; 0.169 in experiment [16]; 0.269 in experiment [17]; 0.225 in experiment [18]; 1.07 in [19]; 1.64 in experiment [20]. Moreover, the values for the z-score in experiment [4] and in [12] were -0.299 (inactive) and -2.49, respectively.

For the compound `O=C(NCC(O)CO)C1N=C(c2ccc(OCCCO)cc2)N(c2ccccc2)O1` (stereo not given), the composite z-score in experiment [1] was -0.144; in experiment [2], -0.12; in [3] it was -0.104; in [5], 0.897; in experiment [6] it was 0.65; in experiment [7], 0.195. In addition, the composite z-score in experiment [8] is 0.799; in [9], 0.433; in [10], -0.899; in experiment [11], 1.08; in [13] it was 0.48; in [14], 0.0138. For the same compound, the composite z-score in experiment [15] was -0.332; in [16], -0.103; in experiment [17] it was -0.232; in [18], -0.243; in experiment [19] it was 1.35; in [20], 0.282. The results for the z-score in [4] and in experiment [12] were -1.13 (inactive) and -0.95, respectively.
